High-throughput results from PubChem BioAssay.
GLP1R cytotox – qHTS of GLP-1 Receptor Inverse Agonists: Cytotox Screen; HEK293 cAMP-luciferase reporter cells, luminescence, 24 h; Potency, µM (top dose mostly 38.3 µM), without a hit: at the top dose activity change, negative = inhibition, actives largely listed as inhibitors; 410,000 compounds, 0.13% hits;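 note: loss of luciferase light is scored as toxicity; % is set by controls: 0 for no effect and ±100 for the full control effect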
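Cells in DMEM/10% Nu serum/1% pen-strep, 1536-well format. Pre-incubated 12 h, dosed with 23 nL compound, incubated a further 24 h. Luciferase detection, 12 min at room temp, luminescence.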
RORgamma inh – qHTS for inhibitors of ROR gamma transcriptional activity; Nuclear receptor ROR-gamma (Mus musculus), P51450; Drosophila S2 Gal4-RORgamma UAS-luciferase reporter, 20 h; Potency, µM (doses to about 53.6 µM), for inactives: at the highest dose activity change, negative = inhibition, hits mostly inhibitors; 310,000 compounds, 5.4% hits; note: % is set by controls: 0 for no effect and ±100 for the full control effect; nearly all actives have a fitted effect of over 60% in size
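Stable Schneider cell line, Gal4 DNA-binding domain fused to ROR gamma, UAS-luciferase. Cmpd 1 hr RT → CuSO4 700 uM final → 20 hr RT → luciferase reagent 10 min → luminescence.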
VP16 counter – VP16 counterscreen qHTS for inhibitors of ROR gamma transcriptional activity; Potency, µM (titrated, usually from 53.6 µM), inactives show top-dose activity, negative = inhibition, hits mostly inhibitors; Drosophila S2 Gal4-VP16 UAS-luciferase, luminescence, 20 h; 310,000 compounds, 3.5% hits;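 note: Gal4-VP16 expression switched on by copper sulfate through the metallothionein promoter; % is set by controls: 0 for no effect and ±100 for the full control effect; nearly all actives have a fitted effect of over 50% in size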
GLP-1R inv ag – qHTS of GLP-1 Receptor Inverse Agonists (Inhibition Mode); Glucagon-like peptide 1 receptor (Homo sapiens), P43220; HEK293 GLP-1R CRE-luciferase, luminescence, 24 h; GLP-1R form is constitutively active; Potency, µM (top dose mostly 38.3 µM), for the others: at the highest dose activity change, negative = inhibition, usual class: inhibitors; 410,000 compounds, 1.6% hits; AID 624417, 2012; note: % is set by controls: 0 for no effect and ±100 for the full control effect; nearly all actives have a fitted effect of over 55% in size
Target sequence (P43220 whole entry, looked up): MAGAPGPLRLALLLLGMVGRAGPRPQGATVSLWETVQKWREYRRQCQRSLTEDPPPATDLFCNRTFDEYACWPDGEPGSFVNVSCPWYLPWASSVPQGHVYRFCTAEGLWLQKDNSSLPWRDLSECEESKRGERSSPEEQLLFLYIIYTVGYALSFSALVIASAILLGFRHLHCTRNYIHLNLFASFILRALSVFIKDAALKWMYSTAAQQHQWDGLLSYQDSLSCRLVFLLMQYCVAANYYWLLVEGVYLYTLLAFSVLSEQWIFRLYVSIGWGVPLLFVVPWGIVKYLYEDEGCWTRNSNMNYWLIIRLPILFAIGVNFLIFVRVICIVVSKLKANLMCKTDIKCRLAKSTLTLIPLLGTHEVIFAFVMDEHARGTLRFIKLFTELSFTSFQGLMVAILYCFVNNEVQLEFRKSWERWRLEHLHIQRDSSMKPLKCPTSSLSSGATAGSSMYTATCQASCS
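Readout was luciferase luminescence, measured 12 min after detection reagent at room temperature. Beforehand, GLP-1R reporter HEK293 cells had sat 12 h, then received compounds for 24 hr at 37 deg C.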
GLP1R ag – qHTS of GLP-1 Receptor Agonists; Potency, µM (highest dose often 45.6 µM), for the others: at the highest dose activation, most hits filed as activators; 380,000 compounds, 0.007% hits; HEK293 GLP-1R CRE-luciferase, luminescence, 4-6 h; cells express a hypersensitive GLP-1R form; note: % of control where 0% means no effect
* marks the source's active call; other numbers are inactive results; ? = inconclusive; nt = not tested or not shown; [ ] = remark or other dose. Hits are enriched below; roughly 5.9% of the tested compounds scored in any of these assays. Calls come from the whole dose curve; as a rule, active = well fitted curve in the direction sought with a large enough effect; inconclusive = small, poorly fitted or top-dose-only effect, or another doubt; inactive = no such curve, though single readings can be large; an effect the other way counts as inactive or inconclusive. Potency is the fitted concentration of half-maximal effect.

SMILES	GLP1R cytotox	RORgamma inh	VP16 counter	GLP-1R inv ag	GLP1R ag
COc1ccc2nc(NC(=O)CSc3nnc(N)s3)sc2c1	11%	13%	1%	22%	-8%
Cc1oc(-c2ccc3c(c2)OCCO3)cc1C(=O)O	-2%	0.89µM*	1.4µM*	?	-5%
COc1ccc(-c2ccccc2[C@H]2[C@@H]3C=CC[C@@H](C)[C@@H]3C(=O)N2Cc2ccccc2)cc1	-8%	?	?	8.9µM*	1%
COc1cc2c3nnc(-c4ccc(F)cc4)c-3cn(Cc3cccc(F)c3)c2cc1OC	68%	?	-30%	17%	23%
COc1cc(/C=C2\SC(=S)N(NC(=O)c3ccc(O)cc3)C2=O)ccc1O	?	11µM*	?	-17%	11%
O=C(Cn1cc(SCc2c(F)cccc2Cl)c2ccccc21)N1CCCCC1	-6%	nt	nt	-4%	nt
COc1cccc(-c2c(C(=O)N/N=C/c3ccsc3)nnn2-c2nonc2N)c1	-3%	-20%	?	10%	12%
Cn1cc(CN2CCCCC2CO)c(-c2ccc(Oc3ccccc3)cc2)n1 (stereo unspecified)	-9%	14%	0%	10µM*	19%
O=C(OCC1(COC(=O)c2cccnc2)CCCC(COC(=O)c2cccnc2)(COC(=O)c2cccnc2)C1O)c1cccnc1	nt	nt	nt	nt	-2%
CN1C[C@@H]2C[C@H]1CN2c1cc2c(cc1F)c(=O)c(C(=O)O)cn2C1CC1	nt	-23%[10 µM]	-4%	nt	-5%
Cc1cc(OCC(=O)NNC(=S)NCC2CCCO2)cc(C)c1Cl (stereo unspecified)	9%	3.2µM*	6.3µM*	?	6%
CS(=O)(=O)N(CC(=O)N1CCN(Cc2ccc3c(c2)OCO3)CC1)Cc1ccc(Cl)cc1	-16%	-20%	10µM*	-9%	-1%
CC1(C)ON(C2CCCCC2)[C@H]2c3nc4ccccc4n3C[C@H]21	-14%	14µM*	-1%	4%	12%
COc1ccc(NC(=O)N2CCC(CN3CCCC3)CC2)c(OC)c1	1%	nt	nt	13%	nt
Cc1ccc(NC(=O)c2ccc3c(c2)NC(=O)CS3)nc1	-4%	nt	nt	68%	11%
CSc1ccccc1NC(=O)CN(C)CC(=O)Nc1ccccc1C(F)(F)F	15%	8.9µM*	3%[10 µM]	2%	4%
CCc1ccc(C=C2SC(=S)N(CCCC(=O)Nc3ccc(C(=O)O)cc3)C2=O)cc1	0%	nt	nt	0%	6%
Cc1cncc(C(=O)O)[n+]1[O-]	nt	-3%	-5%	nt	-7%
C[C@H]1/C=C\CC(=O)NCc2cccc(c2)CNC(=O)N[C@H]1c1ccccc1	nt	6%	2%	nt	nt
CCc1nnc(NC(=O)c2cc(-c3ccccn3)nc3ccc(Br)cc23)s1	9%	20µM*	?	1%	9%
COc1cc2c(cc1O)CC[C@@H]1[C@@H]2CC[C@]2(C)[C@@H](O)CC[C@@H]12	-28%	-20%	-7%	11µM*	-1%
CCOC(=O)C1=C(C)NC(=O)NC1c1cn(-c2ccccc2)nc1-c1ccc(OC(C)C)cc1 (stereo unspecified)	-17%	nt	nt	-25%	-1%
Cc1cccc(NC(=S)N/N=C/c2ccc(Cl)c([N+](=O)[O-])c2)c1	-15%	1.6µM*	4µM*	0%	-1%
CCOC(=O)c1cnc(Nc2nc3ccccc3o2)nc1CSC(=S)N(CC)CC	-63%	0.56µM*	0.56µM*	-79%	13%
COc1ccc(/C=C(\C#N)C(=O)OCC(=O)Nc2ccc(-c3nc4ccc(C)cc4s3)cc2)cc1	6%	0.5µM*	2µM*	-2%	2%
SMILES	GLP1R cytotox	RORgamma inh	VP16 counter	GLP-1R inv ag	GLP1R ag
CC1=C(C(=O)Nc2ccc(Cl)cc2)C(c2ccccc2C)n2ncc(C(=O)Nc3ccc(C)cc3)c2N1 (stereo unspecified)	0%	nt	nt	2.8µM*	nt
N#C/C(=C\c1cccs1)C(=O)Nc1nccs1	-19%[7.66 µM]	7.1µM*	?	19%[7.66 µM]	3%
CCOC(=O)C(C)Sc1nnc(NC(=O)c2ccc3c(c2)OCO3)s1 (stereo unspecified)	15%[7.66 µM]	10µM*	-21%	15%[7.66 µM]	-3%
Cc1cc2ccccc2n1-c1ccc(C(=O)N2CCCCC2)s1	-1%	nt	nt	?	nt
CCCCNC(=S)N=Nc1c(O)[nH]c2ccccc12	?	2.2µM*	5.6µM*	?	9%
O=S(=O)(NCc1ccncc1)c1ccc(Br)s1	7%	-39%	1.8µM*	2%	24%
CC1(C)Cc2ccccc2C(NNC(=O)c2ccccn2)=N1	?	0.05µM*	0.1µM*	?	-18%
C/C=C1/C(=O)C[C@H]2[C@@H]3CCC4=CC(=O)CC[C@]4(C)[C@H]3CC[C@]12C	nt	-7%	-10%	nt	nt
Cc1cc(=O)[nH]c(SCC(=O)Nc2nc(-c3ccccc3)c(-c3ccccc3)o2)n1	10%	-5%	-8%	6%	3%
CCn1cc(CN2CCN(Cc3ccc(C)o3)C(CCO)C2)c2ccccc21 (stereo unspecified)	-30%	-9%	4%	?	9%
Cc1cc(Cl)cc(C)c1OCCCCn1ccnc1	6%	11µM*	-29%	-7%	11%
Cc1cccc(CNC(=O)c2cnc3c(-c4cccc(C)c4)c(C)nn3c2C)c1	5%	nt	nt	-5%	nt
OCCN(Cc1ccccc1)C(=S)NC1CCCCC1	10%	?	-2%	?	13%
Cn1c(=O)n(Cc2ccccc2)c(=O)c2c1nc(NCC1CCCO1)n2Cc1ccccc1 (stereo unspecified)	?	0%	-2%	4µM*	1%
C/C(=N/NC(=O)c1ccc(C(C)(C)C)cc1)c1cccnc1	6%	nt	nt	-10%	10%
Cc1cc(Cl)ccc1NNC(=O)CCc1ccccc1	9%	38%	-17%	4.5µM*	-2%
CC(=O)Nc1ccc(NS(=O)(=O)c2ccccc2)cc1	9%	-1%	-1%	8%	-1%
CC(C)(CO)C(O)C(=O)NCCCC(=O)O (stereo unspecified)	nt	nt	nt	nt	0%
Oc1[nH]c2ccccc2c1N=NC(=S)NCCc1ccccc1	?	4.5µM*	3.2µM*	?	9%
NNC(=O)CSc1c(-c2ccccc2)c2cc(Cl)ccc2[nH]c1=O	0%	-3%	5%	-13%	14%
